Measured values reported in PubChem BioAssay.
Some of the results follow. Active and inactive are the calls of the source.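 How the source made its calls, unless noted: active means inhibition above the mean plus 3 SD of solvent-only control wells, limit set per screening run (cut at about 16% in these data); inactive means the rest.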

Tests used:
[1] = STAT3 reporter inhibitors, retest of hits, confirmation, U3A cells, luciferase, luminescence (AID 1265;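 active means inhibition above the hit cutoff computed for the primary STAT3 screen, cut at about 44% in these data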;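 further: 0% = IL-6 plus DMSO and 100% = IL-6 plus nifuroxazide control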); conditions: IL-6 STAT3 luciferase reporter, at 5.7 µM, active compounds read high, cell line lacks STAT1
[2] = NF-kB reporter inhibitors in human cells, confirmation, counter-screen for STAT3 inhibitor project, cell-based, HEK293T, luciferase, TNF-alpha stimulus (AID 1308;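 active means inhibition above the mean of solvent-only control wells plus 3 SD, cutoff set per campaign, cut at about 13% in these data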;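 further: 0% = TNF-alpha with DMSO and 100% = TNF-alpha with MG high control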); conditions: TNF-alpha induced, at 5.7 µM, active compounds read high
[3] = STAT1 reporter inhibitors, IFN-gamma induced, confirmation, counter-screen for STAT3 inhibitor project, cell-based, NIH 3T3, luciferase luminescence (AID 1317); conditions: NIH 3T3 STAT1-luciferase reporter, at 5.7 µM, active compounds read high;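 further: 0% = DMSO with IFN-gamma and 100% = nifuroxazide control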
[4] = molecular target: Photoreceptor-specific nuclear receptor (Homo sapiens) (UniProt Q9Y5X4); test: NR2E3 agonist confirmation in cells, cell-based, luminescence, CHO-S two-hybrid (AID 624378;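 active means average inhibition above a cutoff equal to the mean inhibition of all tested compounds plus one SD, cut at about 70% in these data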;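 further: 0% = DMSO in NR2E3 cells and 100% = DMSO in cells lacking NR2E3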); conditions: CHO-S mammalian two-hybrid NR2E3-NCOR, luciferase luminescence; at 3.98 µM; active compounds read high
[5] = GAL4-VP16 reporter modulators, confirmation, counter-screen for NR2E3 agonist project, cell-based, luminescence, CHO-S, high throughput (AID 624379;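 active means mean inhibition above a cutoff equal to the average over all tested compounds plus one standard deviation, cut at about 70% in these data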;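 further: 0% = DMSO with VP16-transfected cells and 100% = DMSO with cells lacking VP16; higher means less reporter light so more repression of VP16 activity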); conditions: CHO-S GAL4-VP16 luciferase reporter, at 3.98 µM, active compounds read high
[6] = Gal4-VP16 luciferase reporter inhibitors, counter-screen for COUP-TFII antagonist project, cell-based, luminescence, HEK293 (AID 687007; in the data active means inhibition above about 13%); conditions: at 8.5 µM, active compounds read high
[7] = molecular target: COUP transcription factor 2 (Homo sapiens) (UniProt P24468); test: NR2F2 transcriptional activity inhibitors, confirmation, cell-based, luciferase reporter, HEK293, triplicate (AID 687008;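 active means mean inhibition over three repeats above a set limit taken from the earlier primary screen, cut at about 38% in these data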;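 further: 100% = cells given the luciferase reporter alone without the COUP-TF2 vector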); conditions: HEK293 NGFI-A luciferase reporter, luminescence; at 8.5 µM; active compounds read high
[8] = molecular target: Nuclear receptor coactivator 3 (Homo sapiens) (UniProt Q9Y6Q9); test: SRC3 coactivator transcriptional activity inhibitors, confirmation, cell-based, luminescence, quadruplicate (AID 588792;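 active means mean inhibition over 43.08%, the solvent-only control mean plus 3 SD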;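 further: 0% = DMSO treated cells and 100% = gossypol at 36 µM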); conditions: HEK293 GAL4-SRC3 luciferase reporter, at 3.6 µM, active compounds read high
[9] = test system: transactivating tegument protein VP16 (Human herpesvirus 1), Gal4-VP16 luciferase reporter; test: VP16 transactivation inhibitors, counter-screen for SRC3 inhibitor project, cell-based, luminescence, high throughput (AID 588794; in the data active means inhibition above about 30%); conditions: mammalian cells, VP16-driven luciferase reporter luminescence; at 3.6 µM; active compounds read high
[10] = test system: DAF-12 nuclear receptor (Heterodera glycines), GAL4-LBD fusion; test: H. glycines DAF-12 receptor agonists, confirmation, cell-based, luminescence, HEK293, GAL4-LBD fusion (AID 743050;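 active means mean activation over triplicate wells above the hit cutoff derived from the earlier primary screen, cut at about 11% in these data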;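 further: 0% = DMSO low control and 100% = 2 mM sodium butyrate high control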); conditions: HEK293 GAL4-hgDAF12 luciferase reporter, agonist mode; at 6.8 µM; active compounds read high; percent of butyrate response
[11] = molecular target: Oxysterols receptor LXR-beta (Homo sapiens) (UniProt P55055); test: LXR agonists, Gal4 luciferase reporter, confirmation, counter-screen for hgDAF-12 agonist project, cell-based, luminescence, HEK293, H. glycines campaign (AID 743051;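 active means mean activation of the triplicate above a set limit carried over from the primary screen, none filed active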); conditions: 24 h, at 6.8 µM, active compounds read high
[12] = molecular target: Peroxisome proliferator-activated receptor gamma (Homo sapiens) (UniProt P37231); test: agonists of PPARgamma SRC-2 coactivator recruitment, confirmation, biochemical, HTS (AID 1297; in the data active means activation above about 22%;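 further: 0% = vehicle alone and 100% = reference agonist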); conditions: biochemical SRC-2 recruitment by PPARgamma; at 8 µM; active compounds read high
[13] = molecular target: Peroxisome proliferator-activated receptor gamma (Homo sapiens) (UniProt P37231); test: PPARgamma agonists recruiting SRC-1 coactivator, confirmation, biochemical (AID 1300; in the data active means activation above about 20%;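 further: 0% = vehicle wells and 100% = reference agonist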); conditions: PPARgamma–SRC-1 coactivator recruitment biochemical assay; at 8 µM; active compounds read high
[14] = molecular target: Peroxisome proliferator-activated receptor gamma (Homo sapiens) + Nuclear receptor coactivator 3 (Homo sapiens) (UniProt P37231+Q9Y6Q9); test: PPARgamma-driven SRC-3 coactivator recruitment agonists, confirmation, biochemical (AID 1301; in the data active means activation above about 24%;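 further: 0% = vehicle wells and 100% = reference agonist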); conditions: biochemical PPARgamma-SRC-3 coactivator recruitment, agonist mode; at 8 µM; active compounds read high
[15] = StAR promoter reporter inhibitors, counter-screen for LRH-1 inverse agonist project, cell-based, luminescence, high throughput (AID 651611; in the data active means inhibition above about 28%); conditions: StAR promoter luciferase reporter counterscreen, at 3.6 µM, active compounds read high
[16] = molecular target: Nuclear receptor subfamily 5 group A member 2 (Homo sapiens) (UniProt O00482); test: LRH-1 (NR5A2) inverse agonists, retest, confirmation, cell-based, luminescence (AID 651613; in the data active means inhibition above about 42%;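 further: HEK293T cells co-transfected with LRH-1 and StAR promoter luciferase reporter; 0% = vehicle wells and 100% = parental cells lacking receptor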); conditions: cell-based LRH-1 luciferase reporter, inverse agonism; at 3.6 µM; active compounds read high
[17] = molecular target: Steroidogenic factor 1 (Homo sapiens) (UniProt Q13285); test: SF1 (NR5A1) inverse agonists, counter-screen for LRH-1 inverse agonist project, cell-based, luminescence, high throughput (AID 651614; in the data active means inhibition above about 44%;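 further: cells cotransfected with StAR promoter reporter and SF1 expression vector; 0% = vehicle on cells with receptor and 100% = vehicle on cells lacking receptor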); conditions: cell-based SF1 luciferase reporter, at 3.6 µM, active compounds read high
[18] = VP16 transactivation reporter inhibitors, counter-screen for LRH-1 inverse agonist project, cell-based, luminescence, high throughput (AID 651615; in the data active means inhibition above about 33%); conditions: Gal4-VP16 luciferase reporter cells, at 3.6 µM, active compounds read high
[19] = molecular target: Oxysterols receptor LXR-beta (Homo sapiens) (UniProt P55055); test: LXR agonists, Gal4 luciferase reporter, confirmation, counter-screen for hcDAF-12 agonist project, cell-based, luminescence, HEK293, H. contortus campaign (AID 743027;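 active means mean percent activation of the reporter above a cutoff set as the average over tested compounds plus their standard deviation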); conditions: HEK293 Gal4-LXR tk-luc reporter, 24 h, at 6.8 µM, active compounds read high, normalized: DMSO 0%, positive control 100%
[20] = test system: Nuclear hormone receptor DAF-12 (Haemonchus contortus); test: H. contortus DAF-12 receptor agonists, confirmation, cell-based, luminescence, HEK293, lit1-tk-luc, triplicate (AID 743032;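 active means mean activation across triplicate tests above the threshold derived from the earlier primary screen, cut at about 5.5% in these data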;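 further: 0% = DMSO only wells and 100% = 3 µM Δ7-dafachronic acid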); conditions: HEK293 hcDAF-12 lit1-tk-luc reporter, at 6.8 µM, active compounds read high, % of Δ7-dafachronic acid response
[21] = molecular target: Galanin receptor type 2 (Homo sapiens) (UniProt O43603); test: GALR2 antagonists, retest of hits, confirmation, cell-based (AID 866; in the data active means inhibition above about 27%;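 further: cells stimulated with galanin at about its EC80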); conditions: GALR2-expressing cells, antagonist mode, at 4 µM, active compounds read high
[22] = inhibitors of NFAT-driven beta-lactamase reporter, confirmation, counter-screen for GALR2 antagonist project, CHO NFAT-bla cells, FRET readout (AID 867;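 active means inhibition above the mean inhibition across tested compounds plus 3 SD, cut at about 27% in these data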;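 further: 0% = 500 nM thapsigargin stimulated wells and 100% = unstimulated BSA only wells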); conditions: thapsigargin-stimulated, at 4.2 µM, active compounds read high
[23] = molecular target: Neuropeptide Y receptor type 2 (Homo sapiens) (UniProt P49146); test: NPY-Y2 potentiators or agonists, confirmation, cell-based (AID 1539; in the data active means activation above about 33%); conditions: cell-based NPY-Y2 potentiator/agonist assay; at 3.6 µM; active compounds read high
[24] = molecular target: Neuropeptide Y receptor type 1 (Homo sapiens) (UniProt P25929); test: NPY-Y1 potentiators or agonists, counter-screen for NPY-Y2 potentiator project, cell-based, fluorescence (AID 1651; in the data active means activation above about 45%;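 further: cells stimulated with submaximal NPY then isoproterenol with phosphodiesterase inhibitor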); conditions: Y1 HEK293-CNG cells, membrane potential fluorescence; at 3.6 µM; active compounds read high
[25] = molecular target: Neuropeptide Y receptor type 1 (Homo sapiens) (UniProt P25929); test: NPY-Y1 direct agonists, selectivity assay for NPY-Y2 potentiator project, cell-based, fluorescence (AID 1702;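 active means activation above the mean of DMSO-only control wells plus 3 SD, cut at about 18% in these data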;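 further: cells stimulated with 1 µM isoproterenol plus the PDE inhibitor Ro 20-1724; 0% = isoproterenol with DMSO and no NPY and 100% = 40 nM NPY; Y1 agonists lower the membrane potential dye signal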); conditions: HEK293 Y1-CNGC, membrane potential fluorescence, agonism; at 3.6 µM; active compounds read high
[26] = CNGC cAMP sensor activity inhibitors, counter-screen for NPY-Y2 potentiator project, cell-based, HEK293-CNG parental, membrane potential fluorescence (AID 1703;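 active means inhibition above the control-well mean plus 3 SD of those wells, cut at about 22% in these data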;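 further: 0% = DMSO with isoproterenol and 100% = DMSO without isoproterenol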); conditions: isoproterenol cAMP, at 3.6 µM, active compounds read high
[27] = molecular target: Neuropeptide Y receptor type 2 (Homo sapiens) (UniProt P49146); test: NPY-Y2 direct agonists, counter-screen for NPY-Y2 potentiator project, cell-based, fluorescence (AID 1710;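 active means activation above the mean of solvent-only control wells plus 3 SD, cut at about 10% in these data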;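 further: cells stimulated by isoproterenol with no NPY added so direct agonism is tested; 0% = DMSO with isoproterenol alone and 100% = NPY at EC100 plus isoproterenol; agonism lowers probe fluorescence through less cAMP and CNG channel opening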); conditions: HEK293 Y2/CNGC cells, membrane potential fluorescence, agonist mode; at 3.6 µM; active compounds read high
[28] = KLF5 expression inhibitors, confirmation, DLD-1 cells, luminescence (AID 1834;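 active means inhibition above a set limit taken from the earlier primary screen, cut at about 63% in these data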;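 further: 0% = DMSO wells and 100% = LY294002 at 200 µM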); conditions: DLD-1 KLF5 promoter firefly luciferase reporter, at 4 µM, active compounds read high
[29] = cytotoxicity in rat IEC-6 cells, cytotoxicity control for KLF5 inhibitor project, cell-based, luminescence, triplicate (AID 1905; in the data active means inhibition above about 23%;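 further: cells exposed to compounds for 48 hours before viability read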); conditions: IEC-6 rat intestinal cells, viability luminescence; at 4 µM; active compounds read high
[30] = molecular target: Oxytocin receptor (Homo sapiens) (UniProt P30559); test: human OXTR agonists, confirmation, fluorescence, CHO-OTR cells, triplicate (AID 434963;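 active means mean activation above about 20% derived from the earlier single-dose screen, limit read from the data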;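 further: peak over minimum fluorescence ratio per well during a 100 second FLIPR read; 0% = DMSO alone and 100% = oxytocin high control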); conditions: Fluo-8 calcium fluorescence, agonist, at 3 µM, active compounds read high
[31] = molecular target: Vasopressin V1a receptor (Homo sapiens) (UniProt P37288); test: V1a receptor agonists, calcium signal, counter-screen for OXTR agonist project, triplicate, fluorescence, CHO-V1R cells (AID 434991;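 active means mean activation over triplicate exceeds the hit threshold set in the earlier primary screen, cut at about 20% in these data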;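 further: peak over basal fluorescence ratio within a 100 second read; 0% = DMSO alone and 100% = 3 nM vasopressin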); conditions: Fluo-8 calcium fluorescence, at 3 µM, active compounds read high
[32] = molecular target: Nuclear receptor coactivator 1 (Homo sapiens) (UniProt Q15788); test: SRC1 coactivator transcriptional activity inhibitors, confirmation, cell-based, luminescence, quadruplicate (AID 588820;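 active means mean inhibition above 46.68%, the untreated control wells mean plus 3 SD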;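 further: 0% = DMSO wells and 100% = gossypol 36 µM treated wells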); conditions: HEK293 GAL4-SRC1 luciferase reporter, at 3.6 µM, active compounds read high
[33] = VP16 transactivation inhibitors, counter-screen for SRC1 inhibitor project, cell-based, luminescence, high throughput (AID 588824; in the data active means inhibition above about 25%); conditions: cell-based VP16 transactivation luciferase luminescence; at 3.6 µM; active compounds read high
[34] = growth loss of phage-infected RecBCD+ E. coli, confirmation, RecBCD inhibitor project, absorbance, E. coli V66, T4 gene 2 phage (AID 651982;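 active means mean inhibition over triplicates exceeding the hit threshold derived in the original primary screen, cut at about 11% in these data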); conditions: E. coli V66 + T4 2- phage, growth OD; at 11.9 µM; active compounds read high
[35] = E. coli viability inhibition, counter-screen for RecBCD inhibitor project, absorbance, high throughput (AID 651983; in the data active means inhibition above about 20%;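 further: E. coli strain V66 grown with compound alone and no phage infection; 0% = bacteria with DMSO vehicle only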); conditions: absorbance (OD) growth, at 11.9 µM, active compounds read high
[36] = growth loss of phage-infected AddAB-carrying E. coli, confirmation, counter-screen for RecBCD inhibitor project, absorbance, E. coli V3065, T4 phage (AID 651984;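 active means mean inhibition above the solvent-only control wells' mean plus 3 SD, cut at about 22% in these data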;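 further: higher means less bacterial growth from phage killing when AddAB is blocked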); conditions: E. coli expressing H. pylori AddAB + T4 phage, OD growth; at 11.9 µM; active compounds read high; gene 2 mutant T4, recBCD-deleted host

Chain of Nuclear receptor subfamily 5 group A member 2 (Homo sapiens) (O00482 whole entry, looked up): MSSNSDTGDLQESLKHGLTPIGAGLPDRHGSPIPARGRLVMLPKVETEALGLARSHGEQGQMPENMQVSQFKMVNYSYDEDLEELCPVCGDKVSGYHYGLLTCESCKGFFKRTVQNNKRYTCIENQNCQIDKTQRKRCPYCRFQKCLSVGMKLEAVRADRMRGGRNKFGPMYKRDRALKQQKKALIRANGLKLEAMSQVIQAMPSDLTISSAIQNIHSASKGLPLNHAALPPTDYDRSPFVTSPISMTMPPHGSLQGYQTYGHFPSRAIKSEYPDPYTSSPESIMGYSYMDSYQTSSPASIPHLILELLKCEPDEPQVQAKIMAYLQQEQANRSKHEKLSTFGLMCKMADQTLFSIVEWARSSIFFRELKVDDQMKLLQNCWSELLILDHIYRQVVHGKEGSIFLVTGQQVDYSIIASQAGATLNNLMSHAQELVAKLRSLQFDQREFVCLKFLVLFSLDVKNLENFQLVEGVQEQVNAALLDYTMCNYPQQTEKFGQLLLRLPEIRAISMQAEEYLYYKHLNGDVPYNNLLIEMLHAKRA
Chain of COUP transcription factor 2 (Homo sapiens) (P24468 whole entry, looked up, the tested form may be a part): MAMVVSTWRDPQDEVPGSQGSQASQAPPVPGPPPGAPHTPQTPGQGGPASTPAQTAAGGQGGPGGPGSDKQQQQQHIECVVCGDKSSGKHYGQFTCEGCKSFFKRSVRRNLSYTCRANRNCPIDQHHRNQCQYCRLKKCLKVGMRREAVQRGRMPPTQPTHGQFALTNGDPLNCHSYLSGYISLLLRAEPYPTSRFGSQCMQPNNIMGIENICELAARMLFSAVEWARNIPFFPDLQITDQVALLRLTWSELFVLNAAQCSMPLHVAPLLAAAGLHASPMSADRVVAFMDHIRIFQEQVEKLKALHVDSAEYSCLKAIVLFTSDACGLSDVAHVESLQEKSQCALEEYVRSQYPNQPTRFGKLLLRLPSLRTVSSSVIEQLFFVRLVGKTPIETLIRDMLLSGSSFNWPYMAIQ
Chain of Peroxisome proliferator-activated receptor gamma (Homo sapiens) + Nuclear receptor coactivator 3 (Homo sapiens) (P37231 whole entry, looked up): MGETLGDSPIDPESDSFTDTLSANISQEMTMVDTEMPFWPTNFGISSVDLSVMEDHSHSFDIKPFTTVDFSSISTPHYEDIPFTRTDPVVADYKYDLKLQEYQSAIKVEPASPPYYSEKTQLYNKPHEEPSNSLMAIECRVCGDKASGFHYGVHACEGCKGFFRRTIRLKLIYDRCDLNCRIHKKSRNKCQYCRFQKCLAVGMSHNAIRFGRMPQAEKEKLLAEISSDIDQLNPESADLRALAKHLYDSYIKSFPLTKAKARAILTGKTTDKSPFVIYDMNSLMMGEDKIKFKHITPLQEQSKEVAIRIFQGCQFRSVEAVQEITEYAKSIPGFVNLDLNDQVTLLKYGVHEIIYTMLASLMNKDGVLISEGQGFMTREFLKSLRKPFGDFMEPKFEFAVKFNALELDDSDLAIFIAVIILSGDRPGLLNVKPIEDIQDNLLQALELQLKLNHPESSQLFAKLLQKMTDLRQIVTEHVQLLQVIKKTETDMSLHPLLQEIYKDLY
Chain of Peroxisome proliferator-activated receptor gamma (Homo sapiens) + Nuclear receptor coactivator 3 (Homo sapiens) (Q9Y6Q9 whole entry, looked up): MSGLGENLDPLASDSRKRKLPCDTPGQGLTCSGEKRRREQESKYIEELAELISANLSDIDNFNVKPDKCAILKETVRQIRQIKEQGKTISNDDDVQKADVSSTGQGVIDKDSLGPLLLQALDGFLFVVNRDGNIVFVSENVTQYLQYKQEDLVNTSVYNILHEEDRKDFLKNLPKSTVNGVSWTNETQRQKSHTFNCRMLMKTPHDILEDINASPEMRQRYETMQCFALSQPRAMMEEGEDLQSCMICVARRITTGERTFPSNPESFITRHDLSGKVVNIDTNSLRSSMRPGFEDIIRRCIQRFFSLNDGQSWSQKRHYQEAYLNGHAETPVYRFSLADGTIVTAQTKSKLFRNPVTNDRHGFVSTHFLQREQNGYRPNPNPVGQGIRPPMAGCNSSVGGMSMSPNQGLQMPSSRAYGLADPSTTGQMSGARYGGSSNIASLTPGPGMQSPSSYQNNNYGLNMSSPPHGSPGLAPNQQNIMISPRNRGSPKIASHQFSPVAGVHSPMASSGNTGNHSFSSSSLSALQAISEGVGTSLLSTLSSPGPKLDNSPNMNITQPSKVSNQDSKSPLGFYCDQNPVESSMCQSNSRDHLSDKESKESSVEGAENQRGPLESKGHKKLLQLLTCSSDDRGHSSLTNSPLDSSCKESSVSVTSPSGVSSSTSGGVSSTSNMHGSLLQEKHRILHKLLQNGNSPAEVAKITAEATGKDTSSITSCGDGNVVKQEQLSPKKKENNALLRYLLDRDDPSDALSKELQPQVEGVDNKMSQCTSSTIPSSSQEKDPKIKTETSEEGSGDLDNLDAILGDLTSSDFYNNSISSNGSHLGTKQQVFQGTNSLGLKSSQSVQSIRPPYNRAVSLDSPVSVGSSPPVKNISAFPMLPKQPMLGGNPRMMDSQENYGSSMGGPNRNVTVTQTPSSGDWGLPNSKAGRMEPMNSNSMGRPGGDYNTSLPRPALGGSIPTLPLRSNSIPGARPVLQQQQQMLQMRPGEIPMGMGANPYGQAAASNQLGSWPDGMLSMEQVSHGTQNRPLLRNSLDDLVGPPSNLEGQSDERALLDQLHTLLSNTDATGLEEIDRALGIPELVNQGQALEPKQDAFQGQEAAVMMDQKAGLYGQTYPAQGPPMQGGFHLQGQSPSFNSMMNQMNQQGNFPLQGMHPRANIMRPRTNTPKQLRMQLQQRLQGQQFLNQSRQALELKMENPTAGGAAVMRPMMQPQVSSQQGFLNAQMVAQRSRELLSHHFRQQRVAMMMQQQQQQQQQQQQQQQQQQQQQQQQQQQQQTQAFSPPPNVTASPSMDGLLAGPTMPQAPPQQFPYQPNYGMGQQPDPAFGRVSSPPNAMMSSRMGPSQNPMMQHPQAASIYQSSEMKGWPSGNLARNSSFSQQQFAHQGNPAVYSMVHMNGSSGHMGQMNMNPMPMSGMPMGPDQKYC
Chain of Peroxisome proliferator-activated receptor gamma (Homo sapiens) (P37231 whole entry, looked up): as the sequence (P37231 whole entry, looked up) above
Chain of Photoreceptor-specific nuclear receptor (Homo sapiens) (Q9Y5X4 whole entry, looked up, the tested form may be a part): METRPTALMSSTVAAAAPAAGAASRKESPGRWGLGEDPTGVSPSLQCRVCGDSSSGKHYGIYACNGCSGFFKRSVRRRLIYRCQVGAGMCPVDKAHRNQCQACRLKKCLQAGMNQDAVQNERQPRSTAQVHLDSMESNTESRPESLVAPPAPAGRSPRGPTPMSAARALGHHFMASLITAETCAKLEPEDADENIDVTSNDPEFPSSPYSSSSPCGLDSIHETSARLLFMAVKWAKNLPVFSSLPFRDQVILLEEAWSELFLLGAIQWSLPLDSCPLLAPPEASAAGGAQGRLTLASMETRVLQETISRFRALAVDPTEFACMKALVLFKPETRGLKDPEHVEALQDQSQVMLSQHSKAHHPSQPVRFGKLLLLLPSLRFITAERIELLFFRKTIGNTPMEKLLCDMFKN
Chain of Oxysterols receptor LXR-beta (Homo sapiens) (P55055 whole entry, looked up, the tested form may be a part): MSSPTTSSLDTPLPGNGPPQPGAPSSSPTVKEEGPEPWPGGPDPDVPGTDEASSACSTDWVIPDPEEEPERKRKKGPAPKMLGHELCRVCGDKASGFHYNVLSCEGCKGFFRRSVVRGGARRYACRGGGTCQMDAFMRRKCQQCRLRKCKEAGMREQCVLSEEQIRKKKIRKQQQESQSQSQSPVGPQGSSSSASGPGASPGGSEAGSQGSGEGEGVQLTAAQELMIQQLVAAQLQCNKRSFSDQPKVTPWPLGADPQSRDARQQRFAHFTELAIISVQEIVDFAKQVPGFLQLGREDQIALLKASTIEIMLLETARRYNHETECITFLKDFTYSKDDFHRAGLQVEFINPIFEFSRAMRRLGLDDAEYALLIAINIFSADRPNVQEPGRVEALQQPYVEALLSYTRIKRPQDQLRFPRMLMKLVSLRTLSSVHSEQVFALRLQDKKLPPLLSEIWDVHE
Chain of Steroidogenic factor 1 (Homo sapiens) (Q13285 whole entry, looked up, the tested form may be a part): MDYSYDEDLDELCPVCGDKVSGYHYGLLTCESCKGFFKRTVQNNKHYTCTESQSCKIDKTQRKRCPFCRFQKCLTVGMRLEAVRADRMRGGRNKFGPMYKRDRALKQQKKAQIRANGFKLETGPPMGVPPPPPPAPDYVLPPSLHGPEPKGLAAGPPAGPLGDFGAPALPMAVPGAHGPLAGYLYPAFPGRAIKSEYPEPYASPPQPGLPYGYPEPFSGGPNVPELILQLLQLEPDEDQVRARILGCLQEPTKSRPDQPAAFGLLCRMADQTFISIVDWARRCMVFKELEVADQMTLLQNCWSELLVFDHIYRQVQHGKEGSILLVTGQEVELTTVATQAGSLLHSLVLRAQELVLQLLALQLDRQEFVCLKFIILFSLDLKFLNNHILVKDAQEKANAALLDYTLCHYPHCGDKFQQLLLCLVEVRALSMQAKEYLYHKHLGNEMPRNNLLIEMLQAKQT
Chain of Nuclear receptor coactivator 3 (Homo sapiens) (Q9Y6Q9 whole entry, looked up, the tested form may be a part): as the sequence (Q9Y6Q9 whole entry, looked up) above

COc1ccc(Cn2c(=O)sc3ccccc32)cc1OC
active: inhibition [4] 70.9%
inactive: inhibition [1] 36.6% | inhibition [2] 2.57% | inhibition [3] 13.3% | inhibition [5] 64.8% | inhibition [6] -3.5% | inhibition [7] 26.6%

CC(C)(CNC(=O)c1ccc(Cl)c(S(=O)(=O)N2CCc3ccccc3C2)c1)N1CCOCC1
active: inhibition [1] 57.1% | inhibition [2] 13.4% | inhibition [9] 32.8% | inhibition [7] 38.9%
inactive: inhibition [3] 9% | inhibition [8] 7.77% | inhibition [6] 0.6%

O=c1oc(/C=C/c2ccccc2)nc2ccccc12
inactive: inhibition [1] 10.7% | inhibition [2] -7.17% | inhibition [3] -42.9% | activation [11] 0.58%
active: activation [10] 14.4%

CNC(=S)N1N=C(c2ccccc2)CC1c1ccc(Br)cc1 (stereo not drawn)
active: activation [12] 24.2% | activation [13] 23.1%
inactive: activation [14] 17.2%

Cc1nc(CNS(=O)(=O)c2ccc(Oc3ccccc3)cc2)cs1
inactive: inhibition [2] 6.1% | inhibition [3] 12.1% | inhibition [15] 11% | inhibition [6] 1.48% | inhibition [7] 27%
active: inhibition [1] 43.6% | inhibition [4] 87.9% | inhibition [5] 82.8% | inhibition [16] 44.6% | inhibition [17] 43.7% | inhibition [18] 37%

c1coc(CNc2ncnc3ccccc23)c1
inactive: inhibition [1] 40.4% | inhibition [5] 56.3% | inhibition [6] 4.88%
active: inhibition [2] 15.2% | inhibition [3] 30.5% | inhibition [4] 71.1% | inhibition [7] 40.9%

O=C(Nc1cccc(S(=O)(=O)Nc2ccc(Cl)cc2)c1)c1ccc2c(c1)OCCO2
inactive: inhibition [6] -4.16%
active: inhibition [1] 55.6% | inhibition [2] 15.4% | inhibition [3] 17.7% | inhibition [7] 42.2%

Cc1ccc(-c2cc(C(=O)NCc3cn(C)nc3C)c3cc(Br)ccc3n2)cc1
active: activation [12] 25.7%
inactive: activation [13] 15.9% | activation [14] 16.9%

COc1cc(SC)ccc1C(=O)Nc1cc(C)ccn1
inactive: inhibition [1] 8.73% | inhibition [2] -35.4% | inhibition [3] -139% | activation [19] 1.02% | activation [20] 4.37% | activation [11] 1.05%
active: activation [10] 17.2%

N=C(N)SCc1cccc2ccccc12
active: inhibition [3] 19.2%
inactive: inhibition [1] 31.7% | inhibition [2] 4.87% | inhibition [6] 6.09% | inhibition [7] 20.6%

CCc1ccc(-n2c(SCc3cc(=O)n4cc(Br)ccc4n3)nc3[nH]ncc3c2=O)cc1
active: activation [12] 40.9% | activation [13] 26.6% | activation [14] 28.8%

CC(C)CC(=O)N/C(N)=N/c1nc2ccccc2s1
active: activation [20] 5.93%
inactive: inhibition [1] 6.93% | inhibition [2] -39.6% | inhibition [3] -138% | activation [19] 1.25%

O=C(CSc1c2c(nc3ccc(Cl)cc13)CCCC2)NCc1ccco1
inactive: activation [12] 19.2% | activation [13] 15.5% | activation [14] 14.4%

O=c1c2c(nc3cc(-c4cccc(Cl)c4)[nH]n13)CCCC2
inactive: inhibition [1] 21.9% | inhibition [2] -3.1% | inhibition [3] -108% | activation [19] 1.76% | activation [11] 1.15%
active: activation [20] 9.19% | activation [10] 13.8%

COc1ccc(NS(=O)(=O)c2ccc(NC(=O)c3ccc(N(C)S(C)(=O)=O)cc3)cc2)cc1
active: inhibition [1] 56.6% | inhibition [16] 50.5% | inhibition [17] 46.7% | inhibition [18] 40.7% | inhibition [7] 45%
inactive: inhibition [2] 9.03% | inhibition [3] 5.2% | inhibition [15] 19.3% | inhibition [6] 8.59%

COc1ccc(-c2csc(Nc3ccccn3)n2)cc1
inactive: inhibition [1] 15.2% | inhibition [2] -36.5% | inhibition [3] -205% | activation [19] 1.36%
active: activation [20] 6.22%

O=C(NC(Nc1nc2ccc([N+](=O)[O-])cc2s1)(C(F)(F)F)C(F)(F)F)c1ccccc1
inactive: activation [23] 30.6% | activation [24] -2.54% | activation [25] -9.19% | inhibition [26] -2.45% | activation [30] 13% | activation [31] 8.96% | inhibition [32] 38.7% | inhibition [34] 8% | inhibition [35] 10.7% | inhibition [36] 11.3% | inhibition [6] 6.94%
active: inhibition [21] 99.4% | inhibition [22] 69.4% | activation [27] 22.1% | inhibition [28] 83.7% | inhibition [29] 90.4% | inhibition [8] 69.1% | inhibition [9] 84.5% | inhibition [33] 84.3% | inhibition [4] 98.5% | inhibition [5] 93.3% | inhibition [15] 82.9% | inhibition [16] 105% | inhibition [17] 93.3% | inhibition [18] 86.8% | inhibition [7] 65.9%
